Vif-APOBEC3F blk = inhibitors of Vif-A3F interaction. HeLa A3F-eYFP + Vif (tagged APOBEC3F with the HIV-1 protein that degrades it), YFP fluorescence increase. Potency, µM (titrated, usually from 46.1 µM), without a hit: at the top dose activity, negative = active. actives 0.2% (n = 390,000). AID 602313; further: potency means the concentration at half of the fitted maximal effect; % of control where 0% means no effect; nearly all actives have a fitted effect of over 65% in size
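HeLa cells stably expressing A3F-eYFP plus Vif, plated and incubated overnight at 37 deg C, then exposed to compounds overnight at 37 deg C. Blocked degradation read as raised yellow fluorescence (Ex 488/Em 500-530).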
Vif-APOBEC3G blk = blocks the Vif interaction with human APOBEC3G; Potency, µM (top dose mostly 46.1 µM), for the others: at the highest dose activity, negative = active, usual class: inhibitors; HeLa A3G-eYFP + Vif (tagged APOBEC3G with the HIV-1 protein that degrades it), YFP fluorescence, overnight; AID 602310; Q9HC16; actives 0.076% (n = 410,000); further: potency means the concentration at half of the fitted maximal effect; on the % scale 0 is the no-effect control and ±100 the full control effect; nearly all actives have a fitted effect of over 60% in size
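HeLa cells stably expressing Vif and C-terminally eYFP-tagged A3G, seeded overnight at 37 deg C, then exposed to compound by pintool overnight at 37 deg C. Rise in yellow fluorescence (Ex 488/Em 500-530, Acumen) marks blocked Vif-driven A3G degradation.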
PLK1 PBD inh = PLK1 (human) polo-box domain binding inhibition. P53350. Plk1 PBD binding of FITC phosphopeptide, fluorescence polarization. Potency, µM, for inactives: max response, negative = inhibition, usual class: inhibitors. actives 2.8% (n = 360,000). AID 720504; further: potency means the concentration at half of the fitted maximal effect; series mostly up to about 57 µM; on the % scale 0 is the no-effect control and ±100 the full control effect; nearly all actives have a fitted effect of over 65% in size
TSHR antag = human thyrotropin receptor antagonism; P16473; actives 0.2% (n = 330,000); activity change, negative = inhibition, % at 11.5 µM; AID 504810; TSHR-expressing cells, TSH-stimulated cAMP HTRF, 2 h; hits give low values;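 active means activity change below a set negative limit, meaning inhibition stronger than a set level, cut at about -70% in these data; inconclusive means activity change between two set negative limits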; further: on the % scale 0 is the no-effect control and ±100 the full control effect
Target sequence (P16473 whole entry, looked up): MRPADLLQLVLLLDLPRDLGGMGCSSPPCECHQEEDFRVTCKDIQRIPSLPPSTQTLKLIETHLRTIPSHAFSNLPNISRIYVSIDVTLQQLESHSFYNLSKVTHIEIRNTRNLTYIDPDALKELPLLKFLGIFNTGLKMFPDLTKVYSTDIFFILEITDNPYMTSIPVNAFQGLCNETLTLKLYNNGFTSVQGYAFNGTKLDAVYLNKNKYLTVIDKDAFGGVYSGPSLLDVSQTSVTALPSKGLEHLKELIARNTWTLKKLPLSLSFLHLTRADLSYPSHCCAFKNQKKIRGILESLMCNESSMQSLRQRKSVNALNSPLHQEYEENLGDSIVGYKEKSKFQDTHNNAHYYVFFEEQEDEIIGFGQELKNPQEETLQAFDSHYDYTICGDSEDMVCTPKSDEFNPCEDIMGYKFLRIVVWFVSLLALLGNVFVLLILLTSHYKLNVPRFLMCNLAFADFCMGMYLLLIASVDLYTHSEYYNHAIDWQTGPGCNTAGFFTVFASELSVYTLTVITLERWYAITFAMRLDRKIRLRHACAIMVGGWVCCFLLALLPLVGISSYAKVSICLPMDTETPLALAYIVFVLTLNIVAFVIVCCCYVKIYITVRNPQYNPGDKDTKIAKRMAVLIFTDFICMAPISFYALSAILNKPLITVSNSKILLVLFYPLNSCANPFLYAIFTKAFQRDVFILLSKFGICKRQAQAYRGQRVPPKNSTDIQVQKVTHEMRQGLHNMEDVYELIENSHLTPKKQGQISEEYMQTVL
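Cell-based HTRF cAMP assay; TSHR cells + compound, TSH EC80 (4nM final), 2 h, 37 deg C. Lysis with anti-cAMP cryptate and cAMP-d2, 30 min RT, read 665/620 nm.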
VDR inh = vitamin D3 receptor (human) inhibition | VDR-SRC2-3 peptide fluorescence polarization, 2 h | AID 504847 | actives 0.93% (n = 400,000) | Potency, µM, without a hit: max response, negative = inhibition, actives largely listed as inhibitors; further: potency means the concentration at half of the fitted maximal effect; on the % scale 0 is the no-effect control and ±100 the full control effect
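Signal is fluorescence polarization, reporting how far test compounds block the interaction of VDR with the SRC2-3 coregulator peptide after a 2 h room-temperature incubation.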
* = called active by the depositor; ? = inconclusive; · = not tested or not shown. Hits are enriched below; roughly 3.1% of the tested compounds scored in any of these assays. Unless noted, the call rests on the fitted dose curve; in most records, active means well fitted curve in the direction sought with a large enough effect; inconclusive means small, poorly fitted or top-dose-only effect, or another doubt; inactive means no such curve, though single readings can be large; an effect the other way counts as inactive or inconclusive.

SMILES	Vif-APOBEC3F blk	Vif-APOBEC3G blk	PLK1 PBD inh	TSHR antag	VDR inh
O=C(NCc1ccco1)c1sc(=S)n2c1[nH]c(=O)c1ccccc12	-8%	1%	27µM*	?	?
CC(=O)c1c(C)[nH]c(C(=O)OCC(=O)Nc2cc(Cl)ccc2[N+](=O)[O-])c1C	-11%	6%	2%	-77*	2%
O=C1CC(c2ccccc2O)Oc2ccc(O)cc21 (stereo not drawn)	·	·	·	·	-21%
CCCCCCCCCCCCCCCCCCOC[C@H](COP(=O)([O-])OCC[N+](C)(C)C)OC	·	·	·	-81*	10%
CCOC(=O)C1(c2ccccc2)CCCNC1=O (stereo not drawn)	-4%	1%	-10%	·	·
O=C(CSc1nc2ccccc2n1Cc1ccccc1Cl)NCc1ccccc1	-11%	-11%	·	·	11%
C=CCn1c(=O)c(CCC(=O)Nc2ccc(N3CCOCC3)cc2)nc2cc(C(F)(F)F)ccc21	4%	2%	21µM*	9	-26%
O=C1NC(=S)SC1=Cc1cc(Br)ccc1O	-31%	-11%	27µM*	·	?
Cc1ccc(NC(=S)Nc2cccc(S(=O)(=O)Nc3c(C)n(C)n(-c4ccccc4)c3=O)c2)cc1	3%	0%	?	-7	-7%
CCCCCCCCCCCCCCCC[n+]1ccc(C)c2ccccc21	·	-11%	·	·	·
O=C(NCCc1ccccc1)c1cc2ccccc2oc1=O	1%	0%	-4%	-118*	3%
Cc1c(OCc2ccc(C(=O)O)cc2)ccc2c(-c3ccccc3)cc(=O)oc12	0%	7%	?	-21	79µM*
Cc1c(-c2ccc(Cl)cc2)c(=O)oc2c(CN3CCOCC3)c(O)ccc12	-14%	1%	·	·	18%
COc1ccc(NC(=S)N(CCC(C)C)C2CCN(C(C)C)CC2)cc1Cl	1%	1%	2.1µM*	3	?
COC(=O)Nc1nc(C)c(C(=O)N(C)C)s1	1%	3%	1%	-6	10%
CN(C)c1ccc2c(O)cc(=O)n(C)c2c1	-10%	2%	-28%	-6	32µM*
Cn1c(OCc2ccco2)nc2c1c(=O)n(Cc1ccc(Cl)c(Cl)c1)c(=O)n2C	2%	-5%	12µM*	-9	-11%
CCC(COC)Oc1cc(NCc2ccccc2)c2ncn(C(C)C)c2c1 (stereo not drawn)	-23%	?	?	-2	22µM*
Oc1cnc2ccccc2c1CN1CCOCC1	-11%	0%	-9%	1	-1%
COc1ccc(CN(Cc2ccccc2)C(C)=O)cc1COc1ccc(NC(C)=O)cc1	·	·	·	·	-9%
CCOC(=O)c1c(-c2ccccc2)csc1NC(=O)c1cc(-c2ccc(Br)cc2)on1	-10%	-5%	·	·	79µM*
CCOC(=O)c1cc(-c2ccccc2)n(-c2cccc(C(=O)NC(C)CC)c2)c1C (stereo not drawn)	4%	2%	·	·	-1%
O=C1NC(=O)c2c1c(-c1ccccc1)cc1[nH]c3ccc(O)cc3c21	·	·	·	·	-3%
Cc1cc(C(F)F)n2nc(C(=O)Nc3sc4c(c3C#N)CCC4)nc2n1	-17%	-3%	27µM*	-4	-8%
O=C(CSc1ncn[nH]1)Nc1cc(S(=O)(=O)N2CCCC2)ccc1Cl	?	-2%	30µM*	2	-2%
SMILES	Vif-APOBEC3F blk	Vif-APOBEC3G blk	PLK1 PBD inh	TSHR antag	VDR inh
CN(N=O)c1ccc(/C=C/c2ccnc3ccccc23)cc1	·	0%	·	·	·
COC(=O)c1cn(C(=O)c2ccc(C)cc2)c2ccccc12	-6%	-23%	19µM*	-35	-13%
CCOCCn1c(SCc2ccc(F)cc2)nc2c1c(=O)[nH]c(=O)n2C	3%	-1%	-3%	1	-11%
N#Cc1c(N)n(-c2ccccc2)c(=O)c2cc([N+](=O)[O-])ccc12	?	-2%	-15%	-2	45µM*
COc1cc(OC)cc(C(=O)NCCc2csc(-c3cccc(C)c3)n2)c1	-8%	5%	·	·	4%
CC(C)[C@H](NC(=O)OCc1ccccc1)C(=O)NC(C=O)Cc1ccccc1 (stereo partly drawn)	-3%	-3%	-13%	3	-9%
Cc1ccc(C(NC(=O)N2CCOCC2)C(Cl)(Cl)Cl)cc1F (stereo not drawn)	0%	0%	27µM*	-5	-6%
CCCCNC(=O)C1(NC(=O)Nc2ccc(C)cc2)CCCCC1	9%	0%	7.5µM*	10	?
c1ccc(CCc2nn3c(Cn4nnc5ccccc54)nnc3s2)cc1	0%	0%	13µM*	7	?
Cc1ccc(S(=O)(=O)N2CCCN(c3nc(-c4cccs4)nc4ccccc34)CC2)cc1	·	2%	·	·	-28%
Cc1cccc(CSc2nnc3[nH]c(=O)cc(-c4ccccc4)n23)c1	-2%	8%	·	·	-1%
Cc1cccc(NC(=O)CSc2nnc([C@H](C)NC(=O)OC(C)(C)C)o2)c1C	-9%	0%	27µM*	-4	?
CCNC(=O)c1ccccc1SCc1ccccc1	8%	-13%	8%	37	-4%
COc1cccc(NC(=O)Nc2ccccc2SC)c1	1%	3%	19µM*	-7	-8%
CCOC(=O)C1=C(C)N=c2s/c(=C/c3cccc([N+](=O)[O-])c3O)c(=O)n2C1c1ccccc1 (stereo not drawn)	-5%	2%	19µM*	-14	?
COc1ccccc1N1CCN(Cc2ccc(O)c3ncccc23)CC1	-17%	0%	-4%	10	24%
C[C@]12CC[C@@H]3c4ccc(O)cc4CC[C@H]3[C@@H]1C[C@H](O)C2O (stereo partly drawn)	·	·	·	·	-4%
COc1ccc(C2C=C3CNS(=O)(=O)C3CC2OC(=O)c2cccs2)cc1 (stereo not drawn)	·	-20%	·	·	-4%
CN(N=O)c1ccc(/C=C2\C=Cc3ccccc32)cc1	·	-2%	·	·	·
NC(CS)C(=O)O (stereo not drawn)	·	-1%	·	·	45µM*
O=C(Oc1coc(CSc2ncccn2)cc1=O)c1cccc([N+](=O)[O-])c1	-16%	0%	?	-5	-9%
N#Cc1c(C#N)c(-c2ccccc2)n(-c2ccc(C(=O)O)cc2)c1N	-9%	2%	-5%	1	12%
S=C(NCC1CCCO1)Nc1ccc(Cl)c(Cl)c1 (stereo not drawn)	-2%	3%	12µM*	-2	?
O=C(Nc1ccc(F)c(F)c1)c1cnn2c1NC(=C1CC1)C=C2C(F)(F)F	·	3%	·	·	·
CC1(O)/C=C\C=C(\CO)C2CC(C)(C)C2(O)CC1 (stereo not drawn)	·	·	·	·	3%
Cc1ccc(S(=O)(=O)/N=C2\C=C(Nc3cccc(C(=O)O)c3)C(=O)c3ccccc32)cc1	3%	-4%	60µM*	-42	-1%
CCC[C@H](NC(=O)[C@H](CC(C)C)N(C)C(=O)CNC(=O)[C@@H](NC(=O)[C@H](Cc1ccccc1)NC(=O)[C@H](CCCCN)NC(=O)[C@@H](N)CC(=O)O)C(C)C)C(N)=O	·	·	·	·	-1%
CC(=O)c1cc(NC(=O)c2cccc(C(F)(F)F)c2)c(=O)oc1/C=C/N(C)C	?	-18%	9%	3	14%
